Values joined by “and” are separate entries in the source; they are usually repeats but may differ in a detail not shown here. Equal values may be shown once. In all, about 16,000 compounds went through this assay and about 5,700 (36%) were called active. About 24% were inconclusive and are not listed. This is one part of the list. Values without a mark were called inactive. Calls follow the shape of the dose curve; as a rule, active = well fitted curve in the direction sought with a large enough effect; inconclusive = small, poorly fitted or top-dose-only effect, or effect the other way; inactive = no such curve, though single readings can be large or run the other way.
target: Cytochrome P450 1A2 (Homo sapiens) (UniProt P05177); test: Cytochrome panel assay with activity outcomes; settings: recombinant CYP, pro-luciferin dealkylation, luminescence, p450-cyp1a2; series mostly up to 57.1 µM; activity, negative = inhibition: at the top concentration
Sequence (P05177 whole entry, looked up): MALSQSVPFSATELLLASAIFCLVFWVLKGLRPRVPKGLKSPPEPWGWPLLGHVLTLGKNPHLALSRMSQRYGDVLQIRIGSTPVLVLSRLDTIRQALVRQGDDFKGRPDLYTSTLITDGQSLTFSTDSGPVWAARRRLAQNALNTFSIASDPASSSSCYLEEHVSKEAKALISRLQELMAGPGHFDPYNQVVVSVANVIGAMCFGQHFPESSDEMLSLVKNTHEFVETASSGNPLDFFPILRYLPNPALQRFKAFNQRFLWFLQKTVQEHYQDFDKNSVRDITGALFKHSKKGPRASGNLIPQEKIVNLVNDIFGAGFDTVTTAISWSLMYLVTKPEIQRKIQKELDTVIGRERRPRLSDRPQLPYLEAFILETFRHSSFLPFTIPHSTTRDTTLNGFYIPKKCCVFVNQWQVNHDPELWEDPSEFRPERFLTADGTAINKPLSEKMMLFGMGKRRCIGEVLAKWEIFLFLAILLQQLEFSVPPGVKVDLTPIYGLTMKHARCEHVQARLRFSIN
% is scaled to controls: 0 for no effect and ±100 for the full control effect.

Structure (SMILES)	AC50	activity, negative = inhibition
c1ccc(N2CCN(CCCOc3ccc4c(c3)OCO4)CC2)cc1	12.6 µM (active)	–
COC(=O)Cn1nc(-c2ccccc2)n(-c2ccccc2)c1=S	15.8 µM (active)	–
COc1cc(N=C(N)N=C(N)N)c2ncccc2c1	0.398 µM (active)	–
CC(=O)N1c2ccc(S(=O)(=O)CCC(=O)O)cc2CC1C (stereo not given)	inactive	–
CC[C@@]1(O)C(=O)OCc2c1cc1n(c2=O)Cc2cc3c(CN(C)C)c(O)ccc3nc2-1	–	-17.9% [at 2.29 µM]
CC(C)Oc1ccc2ccccc2c1C=O	1.12 µM (active)	–
Cc1ccc(C(=O)N/N=C/c2sc(=O)n(Cc3cccc(C(=O)O)c3)c2Cl)cc1	–	19%
CC1(C)O[C@@H]2O[C@H]([C@@H]3COC(C)(C)O3)[C@H](N)[C@H]2O1	–	8.69% [at 2.29 µM]
CO[C@@H]1COC(=O)CCC[C@@H](C)[C@H](OC)COC(=O)CCC[C@H]1C	–	5.33% [at 11.4 µM]
O=C(NCCN1CCCCC1)c1ccc(I)cc1	25.1 µM (active)	–
COCC(=O)N1CCC2(CCCN(Cc3cc(C(F)(F)F)cc(C(F)(F)F)c3)C2)CC1	–	3.63%
CN(C)c1ccc(-c2ccc3ncnc(N4CCNCC4)c3c2)cc1	2.51 µM (active)	–
Cc1ccc(N(Cc2ccccc2)Cc2ccccc2)cc1	–	-24.2% [at 2.29 µM]
COC(=O)[C@H]1C[C@@H]1[C@H](NC(=O)c1ccccc1)c1ccccc1	15.8 µM (active)	–
O=C(Nc1ccccc1)[C@@]12C[C@@H]1/C(=N/O)c1ccccc1O2	2.51 µM (active)	–
Cc1nc(Sc2ccccc2)c(C#N)cc1-c1ccccc1	1.26 µM (active)	–
CC(=O)OCc1c(C(F)(F)F)nn(C)c1Sc1ccccc1	15.8 µM (active)	–
COC(=O)N1CCC2(CCCN(Cc3cc(C(F)(F)F)cc(C(F)(F)F)c3)C2)CC1	–	13.1%
CN(C)CCNCCN	–	-0.129% [at 11.4 µM]
Cc1cnc(CNc2ncncc2-c2ccccc2CN(C)C)cn1	12.6 µM (active)	–
CC1(C)C(=O)C(c2ccccc2)=C2CN3C(=O)N(CCc4ccccc4)C(=O)C3(Cc3ccc(C(F)(F)F)cc3)C=C21 (stereo not given)	–	-12.9%
COc1ccc(C[N+](C)(C)N)cc1OC	–	-11.5% [at 11.4 µM]
COc1ccc2[nH]cc(CCNc3ncncc3-c3ccc(N(C)C)cc3)c2c1	0.251 µM (active)	–
Cc1ccccc1-n1ncc2c(SCC(=O)N3c4ccccc4CC3C)ncnc21 (stereo not given)	–	-27.5%
CN(C)CCCNC(=O)CCc1nc2ccccc2c(=O)[nH]1	–	-6.97%

Structure (SMILES)	AC50	activity, negative = inhibition
CC(C)C(=O)Nc1cc2c(cc1C(=O)c1ccccc1)OCCO2	14.1 µM (active)	–
COc1ccc(CNc2ccnc(-c3ccccc3Cl)n2)c(OC)c1	5.01 µM (active)	–
Cc1cccc(CNc2ccnc(-c3ccc(C(=O)N(C)C)cc3)n2)c1	25.1 µM (active)	–
Cn1c(=O)c2[nH]c([C@@H]3CC(=O)C[C@H](c4nc5c([nH]4)c(=O)n(C)c(=O)n5C)N3)nc2n(C)c1=O	–	-18.2% [at 2.29 µM]
COc1cccc(-c2ccc3ncnc(NCc4cccs4)c3c2)c1	0.501 µM (active)	–
N#Cc1cccc(-c2ccc3ncnc(NCc4ccccc4)c3c2)c1	0.1 µM (active)	–
O=C(O)c1cc(N=Cc2ccccc2O)cc(C(=O)O)c1	–	-12.6% [at 11.4 µM]
COCCNC(=O)c1onc(CSc2cccc(Cl)c2)c1C(=O)O	–	-11.1%
Oc1cccnc1CN1CCCCC1	–	-14.4% [at 11.4 µM]
CCCC(=O)Nc1nc(-c2ccc3c(c2)CCN3S(C)(=O)=O)cs1	–	-3.69%
CCOC(=O)c1sc(NC(=O)CCCCCN2C(=O)c3cccc4cccc(c34)C2=O)nc1C	25.1 µM (active)	–
CCOC(=O)N/N=C(/C)c1ccc([N+](=O)[O-])o1	12.6 µM (active)	–
COc1ccc(-n2c(C)n[nH]c2=O)cc1	–	-1.01%
CC(=O)c1cnc2c(C(=O)O)cnn2c1C	–	2.54%
Cc1ccccc1OC1C(=O)N(Cc2ccc3c(c2)OCO3)C1c1sccc1C (stereo not given)	3.16 µM (active)	–
COc1cc(NC(=O)c2c(F)cccc2F)nc(OC)n1	20 µM (active)	–
Cc1c(CC(C)(C)C(=O)O)n(Cc2ccc(Cl)cc2)c2ccc(F)cc12	15.8 µM (active)	–
COc1ccc(C(=O)N/N=C/c2cccc3cccnc23)cc1	2 µM (active)	–
CC(=O)N1CCC2(CC1)CN(C(c1ccccc1)c1ccccc1)C2	–	1.33%
O=S(=O)(Cc1cc(Oc2ccccc2)nc(-c2ccccc2)n1)c1ccccc1	0.708 µM (active)	–
CN(C)Cc1cc(C(C)(C)C)ccc1-c1ccc(C(C)(C)C)cc1CN(C)C	–	-17.9% [at 2.29 µM]
CC[C@H](C)N(C)C(=O)c1cc2ccccc2c(-c2ccccc2Cl)n1	–	5.49%
COc1ccccc1CNC(=O)C1CCN(S(=O)(=O)N2CC(C)CC(C)C2)CC1 (stereo not given)	–	-15.6%
CC(C(=O)Nc1ccccc1Sc1ccccc1)N(c1ccccc1)S(C)(=O)=O (stereo not given)	–	-5.72%
Cn1c(-c2sc(=S)n(-c3ccccc3)c2N)nc2ccccc21	0.708 µM (active)	–

Structure (SMILES)	AC50	activity, negative = inhibition
COc1ccc(-c2cc(C(F)(F)F)n3nc(C(=O)NCc4ccco4)c(Cl)c3n2)cc1	3.55 µM (active)	–
O=C(NCC1COc2ccccc2O1)C1C2C=CC3(CN(Cc4cccs4)C(=O)C13)O2 (stereo not given)	–	-8.02%
Cc1ccc(SCc2[nH]nc3c2C(C(C)C)C(C#N)=C(N)O3)cc1 (stereo not given)	12.6 µM (active)	–
COc1ccccc1CN1CCC2(CC1)CCN(C(=O)c1cccn1C)CC2	–	-12.2%
COc1ccc(CNc2ncncc2-c2ccc(C(=O)N(C)C)cc2)c(OC)c1	15.8 µM (active)	–
O=S(=O)(N/N=C\c1ccc2c(c1)OCO2)c1ccc(Cl)cc1	10 µM (active)	–
CN(C)C(=C(C#N)C#N)N1CCN(c2ccc(Cl)c(Cl)c2)CC1	25.1 µM (active)	–
Cc1ccccc1-n1nc2c(c1NC(=O)c1c(-c3ccccc3Cl)noc1C)CSC2	inactive	–
COc1ccc(Oc2ncc3nc(C)c(=O)n(C)c3n2)cc1	12.6 µM (active)	–
O=C(/C=C\c1ccc2c(c1)OCO2)c1ccc(F)cc1	–	-4.56% [at 11.4 µM]
CCCCNC(=O)C(=O)NC(C)CCc1ccccc1 (stereo not given)	15.8 µM (active)	–
CC(C)(C)n1ncc2c(=O)n(CC(=O)NCc3ccccc3Cl)cnc21	–	-14.5%
OCCN(C=NC1=NN(c2cccc(C(F)(F)F)c2)CC1)CCO	2.82 µM (active)	–
OCCNc1nc(NCCC2=CCCCC2)nc(N2CCOCC2)n1	0.708 µM (active)	–
CC1=NS(=O)(=O)c2cc(Cl)ccc2N1	3.16 µM (active) and 2 µM (active)	–
COCC(=O)N1CCC2(CC1)CN(C(=O)Nc1cccc(F)c1)C2	–	2.7%
Cc1ccc(C(=O)N/C(=C\c2ccc([N+](=O)[O-])cc2)C(=O)NCCc2ccccc2)cc1	–	-18.3%
O=C1c2ccccc2N[C@H](c2cc(Cl)cc(Cl)c2O)N1CCc1ccccn1	–	5.81% [at 2.29 µM]
O=C1[C@H]2[C@H]3[C@H](O)[C@H](O)C/C(=N/OC[C@@H](O)COCc4ccco4)[C@H]3CC[C@@H]2C(=O)N1Cc1ccc2c(c1)OCO2	–	6.71% [at 11.4 µM]
O=C1C2CCCN2c2ccc(S(=O)(=O)N3CCOCC3)cc2N1Cc1cccc(C(F)(F)F)c1 (stereo not given)	–	-11.7%
O=C(c1csnn1)N1CCC[C@@]2(CCN(c3ccncc3)C2)C1	–	-17.8%
CC(=O)O[C@]12CC[N@+]3(C)CCCC[C@@H]3[C-]1Nc1ccccc12	–	-11% [at 11.4 µM]
CCC(C)C(NC(=O)OCc1ccccc1)C(=O)OCN1C(=O)c2ccccc2C1=O (stereo not given)	–	-13.3%
CNc1ccnc(-c2ccccc2CN(C)C)n1	12.6 µM (active)	–
C=CCNC(=O)c1ccc(Cn2c(=S)[nH]c3cc4c(cc3c2=O)OCO4)cc1	8.91 µM (active)	–

Structure (SMILES)	AC50	activity, negative = inhibition
O=CN[C@@H](Cc1cnc[nH]1)C(=O)O	–	-8.82% [at 11.4 µM]
CCC(C)NS(=O)(=O)c1ccc(OCC(=O)NCC2CCCO2)cc1 (stereo not given)	–	18.2%
CC1(C)CC(=O)C2=C(C1)N(Cc1ccccc1)C(=O)C2(O)C(F)(F)F (stereo not given)	–	6.23%
COc1ncc2nc(C)c(=O)n(CCc3ccccc3)c2n1	2 µM (active)	–
COc1ccc(NC(=S)N(CCc2nc3cc(C)c(C)cc3[nH]2)Cc2cccnc2)cc1	15.8 µM (active)	–
COc1cccc(Cn2c(=O)c(-c3cccc(C#N)c3)nc3cnc(N4CCN(C)CC4)nc32)c1	–	-4.7%
CN1CCCC1CCNC1C2CC3CC(C2)CC1C3 (stereo not given)	–	-4.97%
c1c[nH]c(CN2CCN(Cc3ncc[nH]3)CC2)n1	–	0.981% [at 11.4 µM]
O=C(O)CC[C@@H](NC(=O)c1ccccc1C(=O)O)C(=O)O	–	-2.07%
N#C/C(=C\c1ccc(O)c(O)c1)C(N)=O	39.8 µM (active)	–
CC(C)OC(=O)CN1CCN(C2c3ccccc3-c3ccccc32)CC1	12.6 µM (active)	–
Cc1ccc2c(c1)C1(SCCS1)C(=O)N2	0.891 µM (active)	–
Cc1c(NC(=O)C(C)N2C(=O)c3ccccc3C2=O)c(=O)n(-c2ccccc2)n1C (stereo not given)	–	1.41%
C[n+]1cc(-c2ccccc2)n2c1CCCCC2	–	9.49%
O=c1onc2n1-c1cc(Br)ccc1OC2	0.794 µM (active)	–
N#Cc1cccc(NC(=O)N2CC[C@@]3(CCCNC3)C2)c1	–	-17.6%
COCC(=O)N1CCC2(CC1)CN(Cc1ccccc1OC)C2	–	19.2%
CN1CCN(c2ncnc3ccc(-c4ccc5c(c4)OCO5)cc23)CC1	2.51 µM (active)	–
CN(C)c1ccc(-c2nc(Nc3ccncc3)c3ccccc3n2)cc1	0.501 µM (active)	–
CCOC(=O)/C(C#N)=C\N(C)C	–	-18.7%
COC(=O)c1[nH]c2ccc(Br)cc2c1NC(=O)CN1CCCc2ccccc21	5.01 µM (active)	–
CCCn1c(N)c(C(=O)CSc2nc(C)cs2)c(=O)n(C)c1=O	15.8 µM (active)	–
COc1cc(C2C(C#N)=C(N)OC3=C2C(=O)CCC3)cc(OC)c1OC(=O)N1CCOCC1 (stereo not given)	–	7.11%
O=C(CSc1n[nH]c(-c2ccccc2O)n1)N1CCCc2ccccc21	2 µM (active)	–
C/C(=N/O)c1ccc2cc(Br)c3ccccc3c2c1	–	-13.6% [at 2.29 µM]
